Inconclusive results are not listed. Calls of active or inactive are those of the source. Calls follow the shape of the dose curve; as a rule, active = well fitted cell-killing curve with a large enough effect; inconclusive = small, poorly fitted or top-dose-only effect; inactive = flat fitted curve, though single readings scatter.
Assay: qHTS of pediatric cancer cell lines to identify multiple opportunities for drug repurposing: Primary screen for BT-12 cells (AID 1347101); also: nearly all actives have a fitted effect of over 25% in size
Details: BT-12 viability, CellTiter-Glo luminescence, 48 h; series mostly up to 57.3 µM; activity change, negative = cytotoxic: at the top concentration
Text: Drug repurposing or repositioning has been offered as a strategy for drug development in oncology programs. This approach has special potential for childhood cancers and other rare or orphan diseases, where the expected return on new drug development has been a disincentive to pharmaceuticals.
In this project we exploit the poly-pharmacology of drugs to discover new indications via phenotypic screening of a panel of 19 well-characterized cell lines derived from solid tumors seen in children and adolescents. The goal is to identify approved drugs with previously unrecognized anticancer properties that has the potential to reveal new mechanisms and biological processes involved in carcinogenesis or drug resistance. We employed a titration-based paradigm (quantitative high-throughput screening or qHTS), where all compounds were tested at multiple concentrations for their effect on cell viability. Concentration-response curves (CRCs) were derived directly from the primary screen, and both potency and efficacy values were used to identify compounds with robust bioactivity profiles. We screened the NIH Chemical Genomics Center (NCGC) Pharmaceutical Collection (NPC) and Mechanism Interrogation Plate (MIPE) small molecule collections of approved and investigational compounds against these cell lines; and measured metabolically active cells after 48 hours of compound treatment as a proxy for cell viability.
Assay Submitter: Nathalia J. Martinez, National Center for Advancing Translational Sciences, National Institutes of Health, Rockville, MD, USA; email: natalia.martinez@nih.gov
[1] Shen, M et al. Quantitative high-throughput phenotypic screening of pediatric cancer cell lines identifies multiple opportunities for drug repurposing. Oncotarget 2017 Dec 19;9(4):4758-4772. PMID 29435139.
The cells were obtained from University of North Carolina (UNC), Pediatric Preclinical Testing Program (PPT), and Coriell Institute (CI).
qHTS cell viability assay:
Cells were assayed in growth media at a density of 500-1,000 cells/well. Five microliters of cells were dispensed into 1,536-well, white, solid-bottom, TC-treated plates (Greiner Bio One) using a multidrop dispenser and incubated at 37 degrees C, 5% CO2, under a humidified atmosphere for 5 hours. Twenty-three nanoliters of compounds and controls (neutral control DMSO or positive control bortezomib at final concentration of 2.3 µM) were subsequently transferred by Kalypsys pintool. For primary screens, the MIPE collection was tested at 11-point dilutions (final concentrations range from 0.78 nM to 46 µM) and the NPC collection at 8-point dilutions (final concentrations range from 0.59 nM to 46 µM). Compounds tested in follow-up screens were assayed at 11-point dilutions. Cells were incubated for 48 hours, followed by addition of 3 µL of CellTiter-Glo (Promega). After a 15 min incubation at room temperature, samples were analyzed for luminescence intensity using a ViewLux High-throughput CCD imager equipped with clear filters.
Potency is read from the fitted curve at half-maximal effect.

Structure (SMILES)	activity change, negative = cytotoxic	Potency
Nc1ccc(S(=O)(=O)Nc2ccccc2)cc1	5.66% (inactive)	–
C[C@H](NC(CCc1ccccc1)C(=O)O)C(=O)N1CCC[C@H]1C(=O)O (stereo not given in full)	1.64% (inactive)	–
O=Cc1ccccc1C=O	-0.267% (inactive)	–
NC(=O)NC(=O)Cc1ccccc1	0.978% (inactive)	–
COc1ccc(Cl)cc1C(=O)NCCc1ccc(S(=O)(=O)NC(=O)NC2CCCCC2)cc1	-9.42% (inactive)	–
CC(C)c1c(C(=O)Nc2ccccc2)c(-c2ccccc2)c(-c2ccc(F)cc2)n1CC[C@@H](O)C[C@@H](O)CC(=O)O	–	1230 nM (active)
O=c1[nH]c(=O)c2[nH]c(=O)[nH]c2[nH]1	3.54% [at 11.5 µM] (inactive)	–
CC(=O)OCC(=O)[C@@]1(O)CC[C@H]2[C@@H]3CCC4=CC(=O)CC[C@]4(C)[C@H]3C(=O)C[C@@]21C	-5.16% (inactive)	–
CC1=C(C/C=C(\C)CCC[C@H](C)CCC[C@H](C)CCCC(C)C)C(=O)c2ccccc2C1=O	-0.926% (inactive)	–
NC(=O)c1ncn([C@@H]2O[C@H](CO)[C@@H](O)[C@H]2O)c1N	14% (inactive)	–
CC1=C(CC(=O)O)c2cc(F)ccc2/C1=C\c1ccc(S(C)(=O)=O)cc1	-7.39% (inactive)	–
CN1CCC[C@@H]1Cc1c[nH]c2ccc(CCS(=O)(=O)c3ccccc3)cc12	2.08% (inactive)	–
N[C@H]1C(O)O[C@H](CO)[C@@H](O)[C@@H]1O (stereo not given in full)	5.38% (inactive)	–
NCC(=O)CCC(=O)O	7.88% (inactive)	–
CC(O)CN(CCN(CC(C)O)CC(C)O)CC(C)O (stereo not given)	9.54% (inactive)	–
[Cl][In]([Cl])[Cl]	18.4% [at 116 µM] (inactive)	–
C[C@@H]1C[C@H]2[C@@H]3C[C@H](F)C4=CC(=O)C=C[C@]4(C)[C@@]3(F)[C@@H](O)C[C@]2(C)[C@@]1(O)C(=O)CO	5.13% (inactive)	–
CC1=C(/C=C/C(C)=C/C=C/C(C)=C/C(=O)O)C(C)(C)CCC1	-8.43% (inactive)	–
Oc1ccc(C(O)CNCCCCCCNCC(O)c2ccc(O)c(O)c2)cc1O (stereo not given)	1.45% (inactive)	–
CC1=C(CC(=O)O)c2cc(F)ccc2/C1=C\c1ccc(S(C)=O)cc1 (stereo not given)	7.87% (inactive)	–

Structure (SMILES)	activity change, negative = cytotoxic	Potency
N[C@@H](CSCCCO)C(=O)O	11.2% [at 20.1 µM] (inactive)	–
CN1[C@@H]2CC(OC(=O)[C@H](CO)c3ccccc3)C[C@H]1[C@@H]1O[C@@H]12 (stereo not given in full)	-3.41% (inactive)	–
O=c1[nH]cnc2c1ncn2[C@@H]1O[C@H](CO)[C@@H](O)[C@H]1O	4.69% (inactive)	–
CCCOC(=O)c1ccccc1	4.05% (inactive)	–
CN1CCCCC1CCN1c2ccccc2Sc2ccc(S(C)=O)cc21 (stereo not given)	-12.1% (inactive)	–
COc1ccc2cc1Oc1cc3c(cc1OC)CC[N+](C)(C)[C@H]3Cc1ccc(cc1)Oc1c(OC)c(OC)cc3c1[C@@H](C2)[N+](C)(C)CC3	4.29% (inactive)	–
CCOC(=O)c1ccc(O)cc1	12% (inactive)	–
CCCCc1ncc(/C=C(\Cc2cccs2)C(=O)O)n1Cc1ccc(C(=O)O)cc1	4.96% (inactive)	–
C[C@@H](O)[C@H](N)C(=O)O	14.5% [at 20.1 µM] (inactive)	–
CCN(CC)CCNC(=O)c1c(C)[nH]c(/C=C2\C(=O)Nc3ccc(F)cc32)c1C	–	21900 nM (active)
O=C(Oc1ccccc1C(=O)O)c1ccccc1O	7.08% (inactive)	–
CN(C)CCN(Cc1ccccc1)c1ccccn1	4.13% (inactive)	–
CCCCC/C(C=O)=C\c1ccccc1	–	155 nM (active)
NC(=O)c1ncn([C@@H]2O[C@H](CO)[C@@H](O)[C@H]2O)n1	-17.2% (inactive)	–
CCN(CC)C(=O)Nc1ccc(OCC(O)CNC(C)(C)C)c(C(C)=O)c1 (stereo not given)	4.93% (inactive)	–
CC(C)(C)NCC(O)COc1ccc(NC(=O)NC2CCCCC2)cc1 (stereo not given)	-1.29% (inactive)	–
Cc1cc2c(cc1S(N)(=O)=O)S(=O)(=O)CCC2	13.6% (inactive)	–
O=C(O)COc1nn(Cc2ccccc2)c2ccccc12	9.96% (inactive)	–
CCN(CC)CCNC(=O)c1cc(Cl)c(N)cc1OC	5.11% (inactive)	–
CNCC(O)c1ccc(O)c(O)c1 (stereo not given)	-15.7% (inactive)	–
